Bioassay records from PubChem.
ALDH1A1 inh = blocks purified human ALDH1A1 activity. P00352. Purified ALDH1A1, NADH fluorescence, propionaldehyde substrate. Potency, µM (highest dose often 75.3 µM), inactives show at the highest dose activity, negative = inhibition, usual class: inhibitors. hit rate 7.3% among 220,000;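 also: potency is read from the fitted curve at half-maximal effect; plate controls were no enzyme wells and a reference inhibitor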
PNC assembly inh = blocks assembly of the perinucleolar compartment. PC3M PTB-GFP, PNC prevalence imaging, 16 h; hits give low values. activity change (PNC), negative = inhibition, % at 10 µM. hit rate 3.1% among 140,000;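 active = readout at or below -70, meaning at least 70% loss of cells showing the perinucleolar compartment, a nuclear body marking cancer cells; inconclusive = readout between -30 and a set limit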;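 also: plate controls were DMSO wells for no effect and camptothecin positive control wells for full effect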
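PC3M cells stably expressing PTB-GFP, 750–1000 cells/well, treated 16 h at 37 °C with compound (23 nl of library stock), in duplicate. After paraformaldehyde fixation and Hoechst stain, imaged at 20x; PNC prevalence scored by image analysis.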
HPGD inh = blocks human HPGD enzyme activity. hit rate 4.3% among 150,000. purified HPGD, NADH fluorescence kinetic, PGE2 substrate. P15428. Potency, µM, without a hit: top-dose activity change, negative = inhibition, hits mostly inhibitors; also: potency is read from the fitted curve at half-maximal effect
Target sequence (P15428 whole entry, looked up): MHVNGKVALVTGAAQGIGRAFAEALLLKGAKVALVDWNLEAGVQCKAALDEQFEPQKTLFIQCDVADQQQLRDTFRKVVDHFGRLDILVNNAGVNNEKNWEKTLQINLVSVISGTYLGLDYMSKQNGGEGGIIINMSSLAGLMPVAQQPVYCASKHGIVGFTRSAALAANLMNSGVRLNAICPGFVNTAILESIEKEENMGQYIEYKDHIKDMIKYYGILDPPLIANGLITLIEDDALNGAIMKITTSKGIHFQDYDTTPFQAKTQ
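20 nM HPGD preincubated 15 min at room temperature with compound in 50 mM Tris-HCl pH 8, 0.01% Tween 20. Started with 1 mM NAD+ and 30 uM prostaglandin E2; NADH fluorescence (360/450 nm) read 5 times over 30-s intervals, last minus first.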
The depositor's hits bear a star; u = inconclusive; x = no result shown; [ ] = dose if it differs, or a comment. Shown are actives, neighbours in structure and some others; about 11% of the full set was active somewhere. Unless noted, calls follow the shape of the dose curve; as a rule, active = well fitted inhibition curve with a large enough effect (not every such curve was filed as active); inconclusive = small, poorly fitted or top-dose-only effect, or another doubt; inactive = no such curve, though single readings can be large or run the other way. Unless noted, % is scaled to controls: 0 for no effect and ±100 for the full control effect.

SMILES | ALDH1A1 inh | PNC assembly inh | HPGD inh
O=C(Nc1ccc(N2CCCCC2)cc1)c1ccccn1 | -0.1% | x | x
O=S(=O)(c1ccc(N2CCOCC2)nc1)N(Cc1ccccn1)Cc1ccccn1 | -1.4% | x | x
COc1cc(CC(=O)NCc2ccco2)cc(OC)c1OC | -1.2% | 37.3 | -4.3%
O=C(COC(=O)c1ccco1)Nc1ccc2c(c1)OCCO2 | -9.1% | -7.5 | -12.7%
COc1ccccc1NS(=O)(=O)c1ccc(Cl)c(NC(=O)CN2C(=O)c3ccccc3C2=O)c1 | -16.5% | -13.6 | -16.8%
Cc1ccc[n+](CC(=O)Nc2c(Cl)cc(Cl)cc2Cl)c1 | -5.8% | x | x
CC1CN(c2ccc(NS(=O)(=O)c3ccccc3)cc2C(=O)O)CC(C)O1 (stereo not drawn) | 5.3% | x | x
CC(=O)C1=C(O)C(=O)N(Cc2ccco2)C1c1ccccc1F (stereo not drawn) | 10µM* | x | x
CSC(SC)=C(C#N)C(=O)c1ccccc1 | 22.4µM* | x | x
O=C(CC(SCCO)c1ccc2c(c1)OCO2)c1cccs1 (stereo not drawn) | 10.1% | -112.0* | -13.1%
O=c1[nH]c2cc3c(cc2cc1CN(Cc1cccnc1)C(=S)NCc1ccco1)OCCO3 | 26.4% | x | x
COC(=O)CCCC1=CC2=CC(=O)C(C)(OC(=O)c3ccc(Cl)nc3)C(=O)C2=CO1 (stereo not drawn) | 4.7% | x | -4.4%
CCOC(=O)N1CCC(n2c(SCC(=O)NCCC3=CCCCC3)nc3ccccc3c2=O)CC1 | 12.6µM* | 6.3 | -8.9%
COc1ccccc1Nc1nc(-c2sc(NC(=O)c3ccc([N+](=O)[O-])cc3)nc2C)cs1 | 15.8µM* | 29.6 | -17.3%
NC(=O)CC1NC(=O)c2ccccc21 (stereo not drawn) | 13.9% | u | -1.2%
COC(=O)c1ccc(N=C2S/C(=C\c3cc(C)n(-c4cccnc4)c3C)C(=O)N2C)cc1 | -6.2% | -14.7 | u
Cc1cccc(-c2c3c(=O)n(C)c(=O)n(C)c3cn2C2CCCCC2)c1 | u | 34.9 | -29.5%
CC1CCC/C(=N\Nc2ccc(Cl)c(C(=O)O)c2)C1 (stereo not drawn) | u | 2.0 | -20.6%
C=C(C)Cn1c(SCC(=O)N/N=C/c2cccc(O)c2)nc2ccccc2c1=O | u | -3.2 | -9.9%
CCOC(=O)CCSc1nc(C)c2ccccc2n1 | 5.6% | -29.5 | -18.5%
O=C(Cn1cccc1)N1CCN(C(c2ccccc2)c2ccccc2)CC1 | u | 24.5 | -15.2%
CN(C)c1ccc(N2C(=O)CC(Sc3ccccc3C(=O)O)C2=O)cc1 (stereo not drawn) | 1.26µM* | 14.6 | -10.4%
O[C@@H]1[C@@H](OCc2ccccc2)OC[C@H](O)[C@@H]1O | 0.1%[13.5 µM] | x | -1.8%
CCn1c2ccccc2c2cc(NC(=O)c3cc(C)on3)ccc21 | 5.3% | x | x
COc1ccccc1OCC(=O)Nc1nnc(-c2ccco2)s1 | 7.08µM* | 36.9 | -22.2%
SMILES | ALDH1A1 inh | PNC assembly inh | HPGD inh
COc1cc(OC)cc(-c2nnc(SCc3c(F)cccc3Cl)o2)c1 | u | -8.2 | -26.4%
Cc1cccc(N2C(=O)CC(Sc3ncn[nH]3)C2=O)c1 (stereo not drawn) | 14.1µM* | x | x
COC(=O)[C@@H]1C[C@@]2(O)[C@H](O)[C@H](O)[C@H](O)C[C@H]2N1Cc1ccc(-c2ccccc2)cc1 | u | x | -19.9%
O=C(COc1ccccc1[N+](=O)[O-])N/N=C/c1ccc(O)c([N+](=O)[O-])c1 | 25.1µM* | x | x
COc1ccc(CCN2C(=O)CC(N3CCOCC3)C2=O)cc1 (stereo not drawn) | 3.9% | -7.3 | 0.0%
Cc1nnc(C)n1/N=C/C=C/c1ccccc1 | 5.7% | 60.2 | -13.9%
CCCc1nnc(SCC(=O)N2CCCCC2)n1CCCOC | 3.0% | -16.0 | -10.8%
CCOc1ccc(Br)cc1/C=N/O | -1.2% | -19.2 | 11.2µM*
CN(C)/C=C1\SC(=S)N(N2C(=O)C3C4C=CC(C4)C3C2=O)C1=O (stereo not drawn) | 8.2% | x | x
COc1ccc(NC2=CC(=O)CC(c3ccccc3)C2)cc1 (stereo not drawn) | 3.0% | x | x
CCN(CC)CCNc1nc(-c2cccs2)c(CC(=O)O)s1 | 20µM* | x | x
Cn1cnc(S(=O)(=O)N2CCc3ccccc32)c1 | 9.6% | 8.2 | -4.9%
Cc1ccccc1OCC(O)CN(Cc1ccccc1O)C1CCCCC1 (stereo not drawn) | 7.4% | x | x
CN(C)c1ccc(C(=O)c2ccccc2)cc1 | -10.8% | 10.3 | u
CCOC(=O)C1CCN(S(=O)(=O)c2ccc(-n3cnnn3)c(C)c2)CC1 | -3.5% | -100.0* | -7.3%
Cc1csc(Nc2ccccc2C(F)(F)F)n1 | 2.2% | 75.8 | -24.6%
